Source: PubChem BioAssay AID463173 (ICCB-Longwood Screening Facility, Harvard Medical School, 2010)
In all, about 52,000 compounds went through this assay and about 1,700 (3.3%) were called active. Shown is part of a subset that was picked to be rich in actives. A number with no mark means an inactive call. Rule as the data show it: active = survival mostly below about 52% (no sharp cut-off); inactive = mostly above about 56%.

System: Wild type
Assay: S. aureus survival, RN4220 and DeltatarO strains – OD600, teichoic acid synthesis inhibitors, primary screen (AID 463173)
Conditions: S. aureus RN4220 wild type/DeltatarO growth, OD600, 18 h, hits give low values, screened at 18.75 µg/mL (by protocol)

Row | Structure (SMILES) | survival
1 | CCC(=O)N1CCc2cc(S(=O)(=O)CCC(=O)N3CCN(c4ccccc4Cl)CC3)ccc21 | 78%
2 | COc1ccc(S(=O)(=O)N/N=C(/C2CCCCC2)C(F)(F)F)cc1 | 111%
3 | O=C(CSc1nc2ccsc2c(=O)n1Cc1ccccc1Cl)NCc1ccc(Cl)cc1 | 75%
4 | Cc1cn2c(=O)cc(COC(=O)c3cccc(NC(=O)c4ccccc4C)c3)nc2s1 | 71%
5 | Cc1ccccc1-c1nnc(NC(=O)CC(C)C)s1 | 116%
6 | COC(=O)Cn1c(SCCOc2ccccc2OC)nc2ccccc21 | 91%
7 | Nc1nn(-c2ccccc2)nc1C(=O)OCc1ccccc1Br | -2% (active)
8 | COc1cc(C(=O)Nc2ccc3nc(SCc4ccccc4)sc3c2)cc(OC)c1OC | 86%
9 | Cc1cc(S(=O)(=O)Nc2cc3c(cc2N2CCOCC2)n(C)c(=O)n3C)ccc1F | 82%
10 | O=C(CCSCc1ccccc1Cl)NCc1ccc(F)cc1Cl | 0% (active)
11 | CCOc1ccc(C(=O)NCC(c2ccco2)S(=O)(=O)c2ccc(C)cc2)cc1 (stereo not given) | 85%
12 | CCOC(=O)N1CCc2c(sc(NCc3sccc3C)c2C(=O)Nc2cc(Cl)ccc2OC)C1 | 80%
13 | CCOC(=O)C(CC)n1nc(C)n2c(cc3occc32)c1=O (stereo not given) | 120%
14 | Cc1nc(-c2ccccc2)sc1CCNS(=O)(=O)c1ccccc1 | 69%
15 | Cc1nc2ccc(S(=O)(=O)NC(C(=O)NCc3ccccc3Cl)C(C)C)cc2s1 (stereo not given) | 85%
16 | CCC(=O)N1c2ccccc2CC1C(=O)NCCCN1CCN(c2ccc(OC)cc2)CC1 (stereo not given) | 88%
17 | Cc1cccc(CC(=O)NC2CC(=O)N(c3cccc(F)c3)C2)c1 (stereo not given) | 60%
18 | COc1ccc(-c2cc(C(=O)Oc3ccc(Cl)cc3)c3ccccc3n2)cc1 | 60%
19 | CCCCNC(=O)c1nn(-c2ccc(C)cc2)c(=O)n(C)c1=O | 68%
20 | CCC(C)Nc1ncnc2c1cnn2-c1ccc(F)cc1 (stereo not given) | 71%
21 | O=S(=O)(c1ccc(F)cc1)N(CC(O)Cn1c2ccccc2c2ccccc21)c1ccccc1 (stereo not given) | 63%
22 | Cc1ccccc1NC(=O)c1c(NC(=O)c2ccccc2F)sc2c1CCC(C)C2 (stereo not given) | 82%
23 | CCOc1ccc(OCC)c(NC(=O)c2csc3c2CCCC3)c1 | -1% (active)
24 | COc1ccc(-c2noc(-c3ccc(N4CCC(C)CC4)c([N+](=O)[O-])c3)n2)cc1OC | 89%

Row | Structure (SMILES) | survival
25 | CCCN1C(=O)c2[nH]nc(-c3ccccc3O)c2C1c1ccc(OCc2ccccc2)c(OC)c1 (stereo not given) | 64%
26 | COc1ccc(CNC(=O)CCCn2ccc3cc(S(=O)(=O)N4CCCC4)ccc32)cc1 | 75%
27 | COc1ccc(-c2cc(C(=O)O)n(Cc3ccccc3)n2)cc1 | 63%
28 | CCOC(=O)c1ccccc1NC(=O)c1ccco1 | 121%
29 | CCOC(=O)C1CCN(C(=O)CSc2c3c(nc4ccc(Cl)cc24)CCCC3)CC1 | 56%
30 | CCCCn1c(SCC(=O)c2ccccc2)nc2sc3c(c2c1=O)CCCC3 | 62%
31 | COc1ccc(CC2C(=O)Nc3ccc(Br)cc32)cc1OC (stereo not given) | 75%
32 | O=C(Nc1ncn[nH]1)C(F)(F)C(F)F | 108%
33 | Cc1ccc(N2CC(NC(=O)/C=C\c3ccc4c(c3)OCO4)CC2=O)cc1C (stereo not given) | 130%
34 | Cc1ccc(CNc2cc(C)nc3nc(-c4ccc(C)cc4)nn23)cc1 | 66%
35 | COc1cc(Cl)c(C)cc1NC(=O)c1cnc2c(-c3cccc(C)c3)c(C)nn2c1C | 14% (active)
36 | Cc1ccc(NCc2cccn2-c2nnc(N3CCCCCC3)s2)cc1 | 77%
37 | Oc1ccc(Cl)cc1C1=Nc2ccccc2N=C(c2cccc(Br)c2)C1 | 137%
38 | CC(C)c1ccc(C2=CC(c3cccc(Cl)c3)n3c(nc4ccccc43)N2)cc1 (stereo not given) | 60%
39 | Cc1ccc(C(=O)Nc2ccc(-c3nc4ccccc4s3)cc2C)cc1C | 73%
40 | CCc1ccc(Cn2c(CNS(=O)(=O)c3ccc([N+](=O)[O-])cc3)nc3cccnc32)cc1 | 0% (active)
41 | Cc1ccc(C(=O)N(c2ccc(C)cc2)S(=O)(=O)c2ccc(Cl)cc2)cc1 | 73%
42 | Cc1csc2nc(COC(=O)c3ccccc3NC(=O)c3ccc(F)cc3)cc(=O)n12 | 14% (active)
43 | O=C(Cn1cnc2nc3c(cc2c1=O)CCCC3)Nc1ccc(F)cc1Cl | 72%
44 | CCn1cc2nc(SCc3ccc(F)cc3)n(CCc3ccccc3)c(=O)c2n1 | 77%
45 | Cc1ccc(CCNC(=O)CCSCc2ccccc2Cl)cc1 | -3% (active)
46 | Cc1cccc(N2CCN(C(=O)c3cnn(-c4ccc(F)cc4F)c3C3CCN(C(=O)OC(C)(C)C)CC3)CC2)c1C | 99%
47 | Nc1nn(-c2ccccc2)nc1C(=O)OCc1c(F)cccc1Cl | 61%
48 | CCOc1ccc(CNC(=O)c2ccccc2NC(=O)c2nsc3ccccc23)cc1 | -6% (active)

Row | Structure (SMILES) | survival
49 | Cc1cccc(Cn2c(-c3cccc(Br)c3)nc3ccccc32)c1 | 124%
50 | COc1ccc(OCc2nc3ccccc3n2C(C)C)cc1 | 102%
51 | Cc1cccc(C)c1-n1ncc(C(=O)NCCCN2CCCCC2)c1C1CCN(C(=O)OC(C)(C)C)CC1 | 85%
52 | Cc1ccc2cccc(NC(=O)c3ccc(-c4cc(Cl)ccc4Cl)o3)c2n1 | 71%
53 | COc1cccc(-c2nc(SCc3cc(=O)c4ccc(C)c(C)c4[nH]3)n[nH]2)c1 | 97%
54 | CCOC(=O)c1c(NC(=O)/C=C/c2ccc(OCC)cc2)sc2c1CCCC2 | 78%
55 | CC1CCN(C(=O)CSc2n[nH]c(-c3ccc(F)cc3)n2)CC1 | 76%
56 | CCN(Cc1ccccc1)C(c1cccnc1)c1nnnn1Cc1ccccc1 (stereo not given) | 106%
57 | COc1cc(NC(=O)c2cc3c(=O)n(Cc4cccs4)ccc3nc2C)cc(OC)c1OC | -2% (active)
58 | Cc1ccc(-n2c(SCC(=O)NCc3ccccc3)nc3n[nH]c(C)c3c2=N)cc1Cl | -6% (active)
59 | CC1=C(C#N)C(NC(=O)c2ccccc2Cl)(C(F)(F)F)C(=O)N1 (stereo not given) | 139%
60 | CC(C)Cn1c(-c2cccc(Br)c2)nc2ccccc21 | 27% (active)
61 | Cn1c(SCC(=O)c2ccc(F)cc2)nnc1-c1ccccc1Br | 74%
62 | COc1cc(-c2ccno2)ccc1S(=O)(=O)N1CCN(c2cccc(Cl)c2)CC1 | -3% (active)
63 | COc1ccc(OCc2nnc(-c3ccccc3)o2)cc1 | 106%
64 | O=C(Nc1sc2c(c1C(=O)Nc1cccc(Cl)c1)CCCC2)c1cccs1 | 140%
65 | COc1ccc(Nc2ncnc3scc(-c4ccc(F)cc4)c23)cc1 | 79%
66 | Cc1ccc(Cn2c(SCC(=O)NCc3ccccc3Cl)nc3ccsc3c2=O)cc1 | -6% (active)
67 | CCCCN1CC(c2nc3ccccc3n2CCCCOc2cc(C)ccc2C)CC1=O (stereo not given) | -6% (active)
68 | COc1ccc(NC(=O)c2sc3nc(C)c(C(=O)Nc4ccc(Cl)cc4)c(-c4ccc(Br)cc4)c3c2N)cc1 | 75%
69 | Cc1ccsc1CCN1C(=O)N(c2ccc(F)cc2)C(=O)C1CC(=O)Nc1ccccc1 (stereo not given) | 72%
70 | Cc1ccc(NC(=O)Nc2cn(C)c(=O)c3ccccc23)c(Cl)c1 | 69%
71 | CCn1c(C(=O)NCc2cccc(Br)c2)cc2oc3ccccc3c21 | 7% (active)
72 | CCOC(=O)c1cnc2c(OC)cccc2c1N1CCN(c2ccccc2F)CC1 | -14% (active)

Row | Structure (SMILES) | survival
73 | Cc1ccc(CNC(=O)c2ccc(CSCc3ccc(Cl)cc3)o2)cc1 | 85%
74 | Fc1ccc(-c2nc(Nc3cccc(C(F)(F)F)c3)nc3c2COc2ccccc2-3)cc1 | 56%
75 | Cc1cccc(CCn2c(=O)c3ccccc3n(Cc3ccccc3C)c2=O)c1 | 59%
76 | COc1ccc(-c2cn3nc(N4CCC(C(=O)Nc5ccc(Cl)cc5C)CC4)sc3n2)cc1 | 78%
77 | Cc1ccc(C)c(N2CCN(C(=O)C3CCN(c4nc(-c5ccc(C(C)C)cc5)no4)CC3)CC2)c1 | 87%
78 | Cc1cc(C)cc(N(CC(=O)Nc2c(C)cc(C)cc2C)S(=O)(=O)c2c(C)nn(C)c2C)c1 | -6% (active)
79 | Cc1ccc(NC(=O)c2c(C)oc3ncn(CC(C)C)c(=O)c23)nc1 | 129%
80 | CCc1ccc(NC(=O)CSc2nc(=O)n(Cc3ccncc3)c3c2CCC3)cc1 | 80%
81 | COc1ccc(CNC(=O)CSc2nc(-c3ccc(OC)cc3)cc(C(F)(F)F)n2)cc1 | 93%
82 | O=C(NCc1ccccc1Cl)c1ccc(Cn2c(SCc3ccccc3)nc3cccnc32)cc1 | 68%
83 | CCOC(=O)c1c(-c2ccccc2)oc2ccc(NS(=O)(=O)c3ccc(C)cc3C)cc12 | 51%
84 | Cc1ccc(C(=O)Nc2c(C(=O)NC(C)(C)C)oc3ccccc23)cc1 | 0% (active)
85 | COC(=O)c1ccccc1NC(=O)CCc1c(C)nc2c(c(C)nn2-c2ccccc2)c1C | 117%
86 | CCOC(=O)c1cccc(NC(=O)N2Cc3ccccc3Oc3ncccc32)c1 | 81%
87 | O=C(NCc1ccccc1)c1cc2ccc3cccnc3c2[nH]1 | 73%
88 | COc1ccc(-c2noc(CCC(=O)Nc3ccc(C(F)(F)F)cc3)n2)cc1 | 84%
89 | O=C(CCC(=O)N1CC2CCCN2c2ccccc21)NCc1ccc(F)cc1 (stereo not given) | -2% (active)
90 | CCN(C(=O)CSc1nnc(-c2ccc(Cl)cc2)o1)c1ccccc1 | 66%
91 | Cc1sc2ncn(CC(=O)Nc3cccc(C(F)(F)F)c3)c(=O)c2c1S(=O)(=O)N1CCN(C)CC1 | 75%
92 | CCOC(=O)c1ccc(NC(=O)c2noc3c2CCCC3)cc1 | -2% (active)
93 | COc1ccc(NC(=O)c2cc3c(s2)-c2c(C)cccc2OC3)c(OC)c1 | 78%
94 | COc1ccc(Cl)cc1NC(=O)Cn1nc(C(F)(F)F)c2c1CCC2 | 84%
95 | O=C(NCc1cccc(F)c1)c1cccc(NC(=O)c2nsc3ccccc23)c1 | 87%
